# The list is not random: actives were taken first. Their share in the collection is about 3.9%.
# SKKanGAS inh – S. pyogenes SKKanGAS growth inhibitors in kanamycin, primary screen, streptokinase expression inhibitor project, SKKanGAS strain, BacTiter-Glo luminescence; 6 h; inhibition, % at 7.5 µM; 300,000 tested, 1.3% active; AID 1662, 2009;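 active means mean replicate score, as percent of positive control median, at least 50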;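 further: strain carries kanamycin resistance gene driven by streptokinase promoter and grows in 40 µg/ml kanamycin; loss of luminescence reflects streptokinase promoter inhibition or plain growth inhibition; 0% = median of DMSO wells and 100% = positive control at its reference dose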
# PHOSPHO1 inh – PubChem AID 1565; 290,000 tested, 1.1% active; inhibition, % at 13.3 µM; recombinant PHOSPHO1, absorbance phosphatase assay; Phosphoethanolamine/phosphocholine phosphatase (Homo sapiens), Q8TCT1; in the data active means inhibition above about 60%
# Target sequence (Q8TCT1 whole entry, looked up): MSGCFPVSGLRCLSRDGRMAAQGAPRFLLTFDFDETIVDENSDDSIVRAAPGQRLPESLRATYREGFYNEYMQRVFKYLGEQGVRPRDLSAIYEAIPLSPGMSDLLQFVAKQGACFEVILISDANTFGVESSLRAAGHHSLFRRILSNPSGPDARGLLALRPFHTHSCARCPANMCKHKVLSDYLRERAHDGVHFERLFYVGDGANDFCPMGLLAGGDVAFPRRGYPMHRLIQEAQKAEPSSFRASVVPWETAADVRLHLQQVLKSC
# Rtt109 HAT inh – inhibitors of C. albicans Rtt109/Vps75 HAT, primary screen, biochemical, ThioGlo CoA-SH fluorescence, plate reader. inhibition, % at 34.9 µM. purified Rtt109/Vps75, 4 h. 330,000 tested, 0.16% active;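 active means inhibition of at least 50% in every replicate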
# WT yeast gro inh – growth inhibition of WT strain, primary screen, mitochondrial fusion inhibitor project, WT and mutant strains, chemical genetic; 190,000 tested, 2.1% active; AID 1362, 2008; inhibition, % at 10 µM; mitochondrial fusion phenotypic screen; in the data active means inhibition above about 58%; tested in S. cerevisiae
# Platelet DG rel – inhibitors of platelet dense granule secretion, primary screen, cell-based, MLPCN, human platelets. human platelet-rich plasma, SFLLRN dense granule ATP release, luminescence. inhibition, %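 (compounds screened at 7.5 µM in platelet-rich plasma)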. 300,000 tested, 0.22% active. AID 1663, 2009;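 active means mean replicate score, as percent of positive control, at or above 50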
# TPT1 inh – Candida albicans TPT1 enzyme inhibitors, primary screen, biochemical, fluorescence polarization; tRNA 2'-phosphotransferase TPT1 (Candida albicans SC5314); recombinant caTPT1, FP RNA substrate dephosphorylation; inhibition, % at 5 µM; 300,000 tested, 0.81% active; AID 1962, 2009;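 active means inhibition above the mean of all tested compounds plus 3 SD, set per screening campaign, cut at about 24% in these data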;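 further: plate controls were DMSO alone for no effect and ferristatin control at 100 nM for full effect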
# The depositor's hits bear a star; nt = not tested or not shown.
SMILES,SKKanGAS inh,PHOSPHO1 inh,Rtt109 HAT inh,WT yeast gro inh,Platelet DG rel,TPT1 inh
CC1CCN(S(=O)(=O)N2CCC(C(=O)NCCc3ccccc3)CC2)CC1,0,24,1,nt,1,-5
Cc1ccc(Sc2ccc(NC(=O)CCl)cc2)cc1C,11,-2,nt,66*,3,-2
COc1cc2c(cc1OC)-c1cc(Nc3cccc(F)c3)nc(=O)n1CC2,-4,14,0,nt,71*,nt
Cc1cc(C)cc(N=C2NC(=O)/C(=C/c3cccs3)S2)c1,17,12,32,52,4,0
O=C(CSc1nccn1-c1ccc(Cl)cc1)NCc1ccc2c(c1)OCO2,-9,68*,6,20,-8,-3
CCCN(CCC)C(=S)NC(=O)c1ccc(-c2ccccc2)cc1,38,40,9,68*,1,2
CCC1(C)Cc2c(C#N)c(N)sc(=S)c2CO1 (centres undefined),-1,90*,-3,4,-4,-12
O=C(Nc1nc2cc3c(cc2s1)OCCO3)c1cccc(N2C(=O)CCC2=O)c1,21,40,-9,9,3,-2
CS(=O)c1ccccc1-c1nc(-c2ccc([N+](=O)[O-])cc2)no1 (centres undefined),nt,nt,-4,nt,nt,nt
CC(C)(C)c1ccc(C(O)CCCN2CCC(C(O)(c3ccccc3)c3ccccc3)CC2)cc1 (centres undefined),9,1,16,92*,7,-2
Cc1cc(SCC(=O)Nc2ccc3[nH]c(=O)[nH]c3c2)nc2ccccc12,nt,nt,2,nt,nt,nt
CCOC(=O)/C=c1/s/c(=C/c2ccc3cc(OC)ccc3c2)c(=O)n1CC(=O)NCC1CCCO1 (centres undefined),nt,nt,-1,nt,nt,nt
COc1cc(C(=O)N/N=C(\c2ccccc2)c2ccccn2)cc(OC)c1OC,23,-21,nt,3,7,0
COc1ccc(N(C(=O)c2ccco2)S(=O)(=O)c2cc(Cl)c(Cl)cc2Cl)cc1,14,-6,-2,59*,0,6
COc1ccc(C(=O)N/N=C/c2ccc(OC)c(COc3ccccc3)c2)cc1,12,10,4,nt,39,-1
CCOC(=O)C1=C(CC)OC(N)=C(C#N)C1c1cccs1 (centres undefined),-1,26,nt,-23,1,-17
Cc1cccc(C(=O)O/N=C/c2ccc(Br)cc2)c1,-1,7,1,60*,1,0
Cc1ccc(NC2=C/C(=N\S(=O)(=O)c3cccs3)c3ccccc3C2=O)c(C)c1,100*,29,-9,96*,8,-8
Cc1ccnc(NC(=O)c2cnc(Cl)c(Cl)c2)c1,1,44,-15,nt,7,-2
COc1cc(/C=C\C(=O)O)cc(S(=O)(=O)N2CCCCCC2)c1OC,2,nt,0,nt,3,nt
CCCCCCCCCCCCCCCC[N+](C)(C)CCN(Cc1ccc(OC)cc1)c1ncccn1,nt,nt,88*,nt,nt,-2
CC(=O)c1c(C)oc2ccc(NS(=O)(=O)c3ccc(O)c(C(=O)O)c3)cc12,1,4,19,28,-2,-2
Cc1cccc(C)c1NC(=S)NCc1ccccc1,1,-1,2,3,-21,1
CCOC(=O)c1ccccc1N/C=C1\CCCC1=O,-5,94*,-7,10,4,5
Cc1cc(C)cc(NC(=O)c2ccc([N+](=O)[O-])o2)c1,25,27,-7,78*,-3,nt
SMILES,SKKanGAS inh,PHOSPHO1 inh,Rtt109 HAT inh,WT yeast gro inh,Platelet DG rel,TPT1 inh
Cc1ccc(/C([O-])=C(/C(=S)NCc2ccco2)[n+]2ccccc2)cc1,4,100*,nt,1,-2,4
CCCN1C(=O)/C(=C/c2c(N3CCNC(=O)C3CC(=O)OCC)nc3c(C)cccn3c2=O)SC1=S (centres undefined),24,-17,0,nt,2,137*
CC(=O)c1cccc(NC(=O)C(C)OC(=O)/C=C/c2cccs2)c1 (centres undefined),nt,nt,-1,nt,nt,nt
CCOc1ccc(S(=O)(=O)N2CCN(CN3C(=O)CC4(CCCC4)C3=O)CC2)cc1,nt,nt,-11,nt,nt,nt
Cc1cccc(C(=O)OC(C)C(=O)N2CCc3ccccc3C2)c1C (centres undefined),nt,nt,11,nt,nt,nt
c1ccc(-c2noc(-c3ccc4c(c3)OCO4)n2)nc1,76*,26,-3,64*,95*,-6
